The source of these data is PubChem BioAssay.

The structures appear in SMILES notation. Unmarked numbers belong to inactive results.

For this test, the system named is XIP peptide (Xip251-270) binding. In words: XIP fragment 251-270 binding compounds – biochemical, small-molecule microarray, fluorescence 635/667 nm, 0.1 µg/mL protein, primary screen (AID 1182). The settings on record: fluorescent protein binding, 635 nm, higher = more signal, called active from +8 up or from −8 down.
Consider `C[C@H]1CC[C@H]2C(=O)N[C@H](Cc3ccccc3)C(=O)N2[C@@H]1c1ccccc1`, for which the composite z-score is 0.469.
The value for `COc1ccc(COC(=O)NN=C2C[C@@H](O)[C@@H](O)[C@@H]3[C@@H]4C(=O)N(C[C@@H]5CCCO5)C(=O)[C@@H]4CC[C@H]23)cc1` was -0.0696; that for `OC[C@H]1O[C@H](C#Cc2ccccc2)C=C[C@@H]1O` was 0.0849.
`O=C1C=C[C@@H](O)[C@@H]2[C@@H]3C(=O)N(c4cccc(Oc5ccccc5)c4)C(=O)[C@@H]3CC[C@@H]12`: the composite z-score was -0.0205.
The value for `O=C1CCCC=C1C(O)COCc1ccccc1` (stereo unspecified) was 0.253; that for `CCN1C(=O)[C@H]2[C@H]3[C@H](O)[C@H](O)CC(=NO[C@H](C)c4cn([C@H](CO)Cc5ccccc5)nn4)[C@@H]3CC[C@H]2C1=O` was 1.66.
Take `COc1ccc(O[C@H]2C=C[C@@H](c3ccccc3)O[C@@H]2CON=C2c3cc(OC)ccc3O[C@H](c3cccc(OC)c3)[C@H]2O)cc1`: the composite z-score was -0.167.
On to `CCOC(=O)CCN1C(=O)[C@H]2[C@@H]3C(=CC[C@H]2C1=O)C(=O)[C@H]1O[C@H]1[C@H]3O`, for which the composite z-score was -0.0103.
`CC(C)=CCCC(C)=CCON=C1C[C@@H](O)[C@@H](O)[C@@H]2[C@@H]3C(=O)N(Cc4ccc5c(c4)OCO5)C(=O)[C@@H]3CC[C@H]12`: the composite z-score was 0.165.
Regarding `C=CC[C@@H]1C=C[C@H](ON=C(C)CCN2CCCCc3nc(C)c(C)cc32)[C@@H](CO)O1`, the composite z-score was -0.167.
As to `CON=C(C)CCN1CCCCc2nc(C)c(C)cc21`, the composite z-score is 0.0459.
`COc1ccc(COC(=O)NN=C2C[C@@H](O)[C@@H](O)[C@@H]3[C@@H]4C(=O)N(c5cccc(Oc6ccccc6)c5)C(=O)[C@@H]4CC[C@H]23)cc1`: the composite z-score is -0.538.
On to `COCCNC(=O)OCC1CCCC2(CC(OC(=O)NCc3cccc4ccccc34)CC(CCC(=O)N[C@@H](C)C(=O)OC)O2)O1` (stereo partly specified), for which the composite z-score is 0.505.
The value for `CCOC(=O)[C@H](CC(C)C)NC(=O)CCC1CC(OC(=O)NCc2ccc3c(c2)OCO3)CC2(CCCC(COC(=O)NCCc3ccc(Cl)cc3)O2)O1` (stereo partly specified) was -0.0891; that for `CC(C)CON=C1C[C@@H](O)[C@@H](O)[C@@H]2[C@@H]3C(=O)N(Cc4ccc5c(c4)OCO5)C(=O)[C@@H]3CC[C@@H]12` was -0.263.
In the case of `CC(C)=CCCC(C)=CCON=C1C[C@@H](O)[C@@H](O)[C@@H]2[C@@H]3C(=O)N(Cc4ccc5c(c4)OCO5)C(=O)[C@@H]3CC[C@@H]12`, the composite z-score is 1.07.
With `Cc1cc2c(nc1C)CCCCN2CC(O)CN1CCCc2nc(-c3ccc(Br)cc3)ccc21` (stereo unspecified), the composite z-score is -0.0362.
The value for `COc1ccc(OC[C@@H]2CC3[C@@H](c4ccc(Br)cc4)[C@H](C)CC[C@H]3C(=O)O2)cc1` (stereo partly specified) was -0.0755; that for `CCN1C(=O)[C@H]2[C@H]3[C@H](O)[C@H](O)CC(=NO[C@@H]4O[C@H](COC(C)=O)[C@@H](OC(C)=O)[C@H](OC(C)=O)[C@H]4OC(C)=O)[C@@H]3CC[C@H]2C1=O` was 0.369.
To `COc1ccc(O[C@H]2C=C[C@@H](c3ccccc3)O[C@@H]2COC(=O)NCc2cccc3ccccc23)cc1` belongs -0.318.
With `CCN1C(=O)[C@H]2[C@H]3[C@H](O)[C@H](O)CC(=NOC[C@@H](O)COCc4ccco4)[C@H]3CC[C@H]2C1=O`, the composite z-score was 0.386.
To `CCOC(=O)CCN1C(=O)[C@H]2[C@H]3[C@H](O)[C@H](O)CC(=NO[C@@H]4O[C@H](CO)[C@@H](O)[C@H](O)[C@H]4O)[C@H]3CC[C@H]2C1=O` belongs 0.234; to `CO[C@H]1COC(=O)CC=C[C@@H](C)COC(=O)[C@H]2CCCN2C(=O)CC=C[C@H]1C`, 0.0735; to `CCCC[C@H]1CN2[C@@H](CC[C@@H](C)[C@@H]2c2ccc(Br)cc2)C(=O)O1`, 0.977.
To `CCOC(=O)CCN1C(=O)[C@H]2[C@H]3[C@H](O)[C@H](O)CC(=NOCC=C(C)CCC=C(C)C)[C@@H]3CC[C@H]2C1=O` belongs 0.257; to `CCN1C(=O)[C@H]2[C@H]3[C@H](O)[C@H](O)CC(=NOCC[C@@H]4C=C[C@H](OC(C)=O)[C@@H](COC(C)=O)O4)[C@@H]3CC[C@H]2C1=O`, 0.607; to `CCOC(=O)CCN1C(=O)[C@H]2[C@H]3[C@H](O)[C@H](O)CC(=NO[C@@H]4O[C@H](CO)[C@@H](O)[C@H](O)[C@H]4O)[C@@H]3CC[C@H]2C1=O`, 0.557.
The value for `CCOC(=O)[C@H](CC(C)C)NC(=O)CCC1CC(OC(=O)NCCc2ccc(F)cc2)CC2(CCCC(COC(=O)NCCOC)O2)O1` (stereo partly specified) was 0.0029; that for `C[C@@H](c1ccccc1)N1C(=O)[C@H]2[C@H]3[C@H](O)[C@H](O)CC(=NOC[C@@H](O)COCc4ccco4)[C@H]3CC[C@H]2C1=O` was 0.15; that for `CC(C)CN1CCc2nc(-c3ccccc3)c3c(c2C1)CO[C@@H](C)C3` was 0.973.
For the compound `O=C1[C@H]2[C@H]3[C@H](O)[C@H](O)CC(=NOC[C@@H](O)COCc4ccco4)[C@@H]3CC[C@H]2C(=O)N1c1cccc(Oc2ccccc2)c1`, the composite z-score is 0.2.
To `CO[C@@H](C1CCCCC1)[C@@H](C)[C@H](OCc1cccc(Br)c1)[C@@H](C)CO` belongs -0.0994.
The value for `CCN1C(=O)[C@H]2[C@H]3[C@H](O)[C@H](O)CC(=NO[C@@H]4O[C@H](CO)[C@@H](O)[C@H](O)[C@H]4O)[C@H]3CC[C@H]2C1=O` was -0.0195; that for `CCN1C(C)=C(C(=O)OC)[C@@H](c2ccccc2)N2C(=O)[C@](O)(C(=O)OC)CC(C(C)=O)=C12` was 0.181.
With `C#CCCCON=C1[C@H]2CCn3c(=O)n([C@@H](CC)c4ccccc4)c(=O)n3[C@H]2[C@H](O)[C@@H]2O[C@H]12`, the composite z-score was 0.967.
`CCOC(=O)[C@H](Cc1ccccc1)NC(=O)CCC1CC(OC(=O)NCc2ccc3c(c2)OCO3)CC2(CCCC(COC(=O)NCCOC)O2)O1` (stereo partly specified): the composite z-score was 0.247.
